Results on 101 compounds are retold here after PubChem BioAssay AID1347417 (National Center for Advancing Translational Sciences (NCATS), 2020).

Hit rate of the full screen: of about 120,000 compounds, about 5,300 (4.4%) were called active. Roughly 22% stayed inconclusive and do not appear here. The call rests on the fitted dose curve; in most records, active means well fitted inhibition curve with a large enough effect; inconclusive means small, poorly fitted or top-dose-only effect; inactive means no such curve, though single readings can be large or run the other way. The entries come from a sample that favours actives as a whole. Where a call stands in place of a potency, no number is given.
Potency means the concentration at half of the fitted maximal effect.

The nature of the experiment: qHTS Primary assay for Inhibitors of Plasmodium falciparum Dd2 growth in vitro. Further: nearly all actives have a fitted effect of over 65% in size. The conditions noted are these: P. falciparum Dd2 growth, SYBR Green, 72 h; series mostly up to 28.9 µM. An outline of the steps:
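Readout: SYBR Green fluorescence, 485 nm excitation, 535 nm emission, after ~16 h lysis at 37C. Before that, Dd2-infected red cells (2.5% hematocrit) grew 72 h with compound, 29 uM top final concentration.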
As to `COC(=O)c1cnn(-c2ccc(C(=O)Nc3ccc(OC(F)(F)F)cc3)cc2)c1N`, the Potency is 1.58 µM (active). With `CCOc1ccc(NC(=O)c2cnn(-c3ccccc3)c2-n2cccc2)cc1`, the Potency entry is “inactive”.

On to `Cc1ccc2ncc(C(=O)Nc3ccc(OC(F)(F)F)cc3)c(=O)n2c1`, for which the Potency result was “inactive”.

`O=C(NCC1(COc2ccc(C(F)(F)F)cn2)C[C@@H](O)[C@@H](O)C1)c1ccc(F)cc1` (stereo partly specified): the Potency result is “inactive”. The same measure, in the same setting: the entry for `CCn1cc(CN2C[C@@H](COC)[C@H](c3nc(COC)no3)C2)cn1` is “inactive”. With `COc1ccc(CCC(=O)NCc2ccc3c(c2)CCN3C(=O)c2ccc(F)cc2)cc1`, the Potency was 4.47 µM (active). Same read-out and setting: then `O=C(CCc1ccccc1)NCc1ccc2c(c1)CCN2C(=O)c1ccccc1`, with “inactive”; and `O=C(COc1ccccc1)NCc1ccc2c(c1)CCN2C(=O)c1ccc(F)cc1`, with “inactive”. Still for that read-out and setting: the entry for `Cc1ccc(CNC(=O)N2CCCOCCNC(=O)[C@@H]3CCC[C@@H]32)cc1` is “inactive”. Still for that read-out and setting: the entry for `C[S+](=O)([O-])c1ccc(CC(=O)N2CC(CNC(=O)C3CC3)C3(C2)CN(c2ccccc2)C3)cc1` (stereo unspecified) is “inactive”. Take `Oc1ccccc1CN1CCOC[C@H]1c1ncc(-c2ccc(C(F)(F)F)cc2)[nH]1`: the Potency was 1.26 µM (active). `c1cc(CN2CCOC[C@H]2c2ncc(-c3ccncc3)[nH]2)ccn1`: the Potency result was “inactive”.

Take `c1cncc(-c2cnc([C@@H]3COCCN3Cc3cnc4ccccc4c3)[nH]2)c1`: the Potency entry is “inactive”. Turning to `O=C(COc1ccccc1)N[C@H]1[C@H](O)[C@H](O)C[C@@H]1c1ccc(C(F)(F)F)cc1`, the Potency result was “inactive”. Same read-out and setting: then `Cc1ccc2c(c1)N1C(=O)OC[C@@H]1CCN(C(=O)Nc1ccccc1)C2`, with “inactive”.

On to `CCOC(=O)c1ccc(NC(=O)Cn2nc3c(cc2=O)CN(C(C)=O)CC3)cc1`, for which the Potency entry was “inactive”. Still for that read-out and setting: then `N#Cc1cccc(CN2CCC(C3=NC(O)c4cc(F)ccc4N3)CC2)c1` (stereo unspecified), with “inactive”; and `CCn1cc(CN2CCC(N3CC(OCC4CC4)C34CCCCC4)CC2)cn1` (stereo unspecified), with 1.41 µM (active). With `Fc1cccc(CN2CCC(N3CC(OCC4CC4)C34CCCCC4)CC2)c1` (stereo unspecified), the Potency is 0.501 µM (active).

For `O=C(c1ccc2[nH]ccc2c1)N1CCC(N2CC(OCC3CC3)C23CCOCC3)CC1` (stereo unspecified), the Potency entry is “inactive”. Same read-out and setting: the entry for `COCCOC1CN(C2CCN(C(=O)C3CCOCC3)CC2)C12CCCCC2` (stereo unspecified) is “inactive”; for `COCCOC1CN(C2CCN(C(=O)c3ccc(OC)nc3)CC2)C12CCCCC2` (stereo unspecified) it is “inactive”; for `O=C(Nc1cccc(Cl)c1)[C@@H]1C[C@@H](c2ccc(F)cc2)N([S+](=O)([O-])c2cccnc2)C1` it is “inactive”. Same read-out and setting: the entry for `O=C1CC(c2ccccc2)N(C(=O)CNC(=O)NCc2ccc(F)cc2)CCCCCN1` (stereo unspecified) is “inactive”; for `O=C1CC(c2ccccc2)N(C(=O)CNC(=O)C2CCC2)CCCCCN1` (stereo unspecified) it is “inactive”; for `COc1ccc(CNC(=O)NCC(=O)N2CCCCCCNC(=O)CC2c2ccccc2)cc1` (stereo unspecified) it is 8.91 µM (active). On the same count and under the same terms, then `CCn1cc(S(=O)(=O)N2CC[C@H]3C(=O)NCCCCCCN(Cc4ccncc4)[C@@H]3C2)cn1`, with “inactive”; and `CN(C)C[C@@H]1CN(C)C[C@H]1NC(=O)c1cc2ccccc2[nH]1`, with “inactive”. `CN(C)C[C@@H]1CN(C)C[C@H]1NS(=O)(=O)c1cccc(C(F)(F)F)c1`: the Potency is 3.55 µM (active). `NC(=O)[C@H](CCC(=O)O)NC(=O)[C@@]1(O)C[C@@H](O)[C@H](O)[C@@H](NS(=O)(=O)c2cccc(C(F)(F)F)c2)C1`: the Potency entry was “inactive”. The same measure, in the same setting: then `CN(C)C[C@@H]1CN(C(=O)c2ccc3c(c2)OCC(=O)N3)C[C@@H]1CO`, with “inactive”. The same measure, in the same setting: the entry for `O=C(NCc1ccc2c(c1)OCO2)c1noc(-c2ccc(F)cc2)n1` is “inactive”; for `Cc1ccc(NC(=O)Cn2cccc2-c2nc(-c3ccc4c(c3)OCO4)no2)cc1Cl` it is “inactive”. Still for that read-out and setting: the figure for `O=C(CCc1ccccc1)NCCn1cccc1-c1nc(-c2ccc3c(c2)OCO3)no1` is 7.08 µM (active). Regarding `CCc1noc(C)c1C(=O)N1CC[C@@H](NC(=O)c2ccccn2)[C@H](O)C1`, the Potency entry was “inactive”. The same measure, in the same setting: then `O=C(CSc1nccn1C1CCCC1)Nc1cc(C(F)(F)F)ccc1Cl`, with 11.2 µM (active); and `O=C(CSc1nccn1-c1ccc(F)cc1)Nc1cccc2ccccc12`, with “inactive”.

For `O=C(CSc1nc(=O)[nH]c2c1CCCC2)Nc1cc(C(F)(F)F)ccc1Cl`, the Potency result was “inactive”. Turning to `COc1ccc(NC(=O)CSc2nccn2C2CCCC2)cc1OC`, the Potency entry is “inactive”.

On to `Cc1cccc(-n2ccnc2SCC(=O)Nc2cc(C(F)(F)F)ccc2Cl)c1`, for which the Potency was 3.55 µM (active).

For `Cc1cc(C)cc(-n2ccnc2SCC(=O)Nc2nc3ccccc3s2)c1`, the Potency entry was “inactive”. On the same count and under the same terms, then `Cc1ccc(-c2noc([C@@H]3CCCN3C(=O)c3cc(Cl)ccc3F)n2)cc1`, with “inactive”; and `CS(=O)(=O)Cc1ccc(-c2cccc(OCc3ccccc3F)c2)nc1`, with “inactive”; and `COCCC(=O)NCCC1CCN(C(=O)Nc2ccccc2F)CC1`, with “inactive”. On the same count and under the same terms, the entry for `C[S+](=O)([O-])N1CC2ON=C(C(=O)O)C2C1` (stereo unspecified) is “inactive”; for `CCOc1ccc2c(n1)CCN(C(=O)c1ccccc1C)C2` it is “inactive”; for `C[C@@H]1CN(C(=O)c2ccc(-c3ccn[nH]3)cc2)CC[C@@]1(O)C1CCOCC1` it is “inactive”. Still for that read-out and setting: then `COC(=O)CNC(=O)N1CCOC(c2ccc(Cl)c(Cl)c2)C1` (stereo unspecified), with “inactive”; and `Cc1noc(-c2cccn3c(CNC(=O)CCc4ccccc4)nnc23)n1`, with “inactive”.

For `COc1cccc(CC(=O)NC2CCN(c3cc(-c4ccccc4)[nH]n3)C2)c1` (stereo unspecified), the Potency result was “inactive”. On the same count and under the same terms, then `CC#CCn1cc2c3c(cccc31)[C@H](CC(C)C)N[C@H](C(=O)NCc1ccccc1OC)C2`, with “inactive”. The same measure, in the same setting: then `COc1ccc(CNC(=O)[C@@H]2Cc3cn(Cc4ccncc4)c4cccc(c34)[C@H](CC(C)C)N2)cc1`, with “inactive”; and `CC(C)C[C@@H]1N[C@H](C(=O)NCc2ccc(F)cc2)Cc2cn(C)c3cccc1c23`, with 14.1 µM (active); and `O=C(Nc1cccnc1)N[C@@H]1C[C@H](CO)[C@@H](O)[C@H]1O`, with “inactive”. Same read-out and setting: then `Cc1ccccc1CNC(=O)C1CCCN(C(=O)c2ccccc2)CCC(=O)NCC1` (stereo unspecified), with “inactive”; and `O=c1c2cccnc2n(Cc2cccc(F)c2)c(=O)n1Cc1ccccc1Cl`, with 12.6 µM (active).

With `O=C(O)c1ccc(CSc2nc3cccnc3n2Cc2cccc(F)c2)cc1`, the Potency entry was “inactive”.

Regarding `COc1ccc(-n2c(=O)c3ccccc3n(Cc3ccccc3Cl)c2=O)cc1`, the Potency result was “inactive”.

As to `COc1ccc(-c2ccnc3nc(CC(C)C)nn23)c(F)c1`, the Potency entry is “inactive”. The same measure, in the same setting: the entry for `CC(NC(=O)c1noc(-c2ccc(F)cc2)n1)c1ccc(F)cc1` (stereo unspecified) is “inactive”; for `CC(C)CN1CCN(C2CCOC3(CCN(S(=O)(=O)c4cccs4)CC3)C2)CC1` (stereo unspecified) it is “inactive”. On the same count and under the same terms, then `CC(C)C(=O)N1CCC(OC2CCN(Cc3ccccc3)CC2)CC1`, with “inactive”; and `Cc1cccc(C(=O)N2CCC(OC3CCN(Cc4ccccc4)CC3)CC2)c1`, with 3.98 µM (active). Same read-out and setting: then `CN1CCCN(S(=O)(=O)c2cccs2)c2ccccc21`, with “inactive”; and `O=S(=O)(c1cccs1)N1CCC(OC2CCN(Cc3ccccc3)CC2)CC1`, with 3.55 µM (active); and `Cc1cccc(C(=O)N2CCC(CC(=O)NCc3ccccc3)C2)c1` (stereo unspecified), with “inactive”.

On to `N[C@H]1CCN2C(=O)c3cc(-c4ccc(F)cc4F)ccc3NC(=O)[C@H]12`, for which the Potency result is “inactive”.

Regarding `Cc1cccc(C(=O)N2CC(c3nnc(C(C)C)o3)C3(CCOCC3)C2)c1` (stereo unspecified), the Potency entry is “inactive”. In the case of `Cc1cnc(CCNC(=O)Nc2ccccc2F)n1C1CCC1`, the Potency was 4.47 µM (active). `Cc1cnc(CCNC(=O)c2cn(C)cn2)n1C1CC1`: the Potency entry is “inactive”. With `CC(=O)NCCc1ncc(C)n1C1CCCCC1`, the Potency entry is “inactive”.

With `C=C(C)CN(CC)C(=O)c1c(C)oc2c1CN(Cc1cccc(F)c1)CC2`, the Potency was 8.91 µM (active). Same read-out and setting: the entry for `CCNC(=O)c1c(C)oc2c1CN(C(=O)CCc1ccccc1)CC2` is “inactive”. As to `O=c1[nH]c(N2CCOCC2)nc2c1CCN(Cc1cccc(F)c1)CC2`, the outcome is “inactive [at 5.79 µM]”. As to `O=C(CCc1ccccc1)N1CCCCCC1c1nc(-c2ccccc2)no1` (stereo unspecified), the Potency result is “inactive”. Same read-out and setting: the entry for `Cc1cccc(CC(=O)N2CCC(c3noc(COCC4CC4)n3)CC2)c1` is “inactive”. On the same count and under the same terms, then `Cc1ccc2c(C)c(C(=O)N3CCCn4cncc4C3)oc2c1`, with “inactive”; and `COc1ccc(NC(=O)c2ccc3nc(C(C)C)oc3c2)cc1OC`, with “inactive”; and `COc1ccc(C(=O)Nc2ccc3nc(N4CCCCC4)cc(C)c3c2)cc1OC`, with 3.16 µM (active). For `COc1ccc(NC(=O)c2ccc3c(c2)N(S(C)(=O)=O)CC3)cc1OC`, the Potency entry was “inactive”. Consider `COc1ccc(N2CCC(NC(=O)c3ccc(N(C)C)cc3)C2=O)cc1` (stereo unspecified), for which the Potency result was “inactive”.

`O=C(NCc1ccc(Cl)nc1)c1cnn2c1CN([S+](=O)([O-])c1cccc(C(F)(F)F)c1)CC2`: the Potency entry is “inactive”.

In the case of `O=C(Nc1ccc2nc(SCCOc3ccccc3)sc2c1)c1ccco1`, the Potency is 4.47 µM (active). Still for that read-out and setting: then `Cc1ccc(OCCSc2nc3ccc(NC(=O)COc4ccc(C)cc4)cc3s2)cc1`, with “inactive”. On the same count and under the same terms, the entry for `CC(=O)Nc1ccc2nc(SCCOc3cc(C)cc(C)c3)sc2c1` is “inactive”. The same measure, in the same setting: the entry for `COc1cc(C)ccc1OCCSc1nc2ccc(NC(=O)c3ccc(C)cc3)cc2s1` is “inactive”; for `Cc1cccc(OCCSc2nc3ccc(NC(=O)COc4ccccc4C)cc3s2)c1` it is “inactive”; for `Cc1ccccc1OCCSc1nc2ccc(NC(=O)c3ccco3)cc2s1` it is 2.24 µM (active). For the compound `CN1CC2(CCN(Cc3cn[nH]c3-c3ccccc3)CC2)CC1C(=O)N1CCOCC1` (stereo unspecified), the Potency entry is “inactive”. On to `O=C(CCc1conc1-c1ccccc1F)NCc1cccc(C(F)(F)F)c1`, for which the Potency entry is “inactive”.

For `C=CCCC(CN1CCCC1)Oc1cncc(C(=O)N2CCCC2)n1` (stereo unspecified), the Potency is 7.94 µM (active). Still for that read-out and setting: the entry for `COC[C@@H]1CN(C(=O)Cc2ccc(OC)cc2)C[C@H]1C(N)=O` is “inactive”; for `CCCC1c2nccn2CCCN1C(=O)c1ccc(OC)nc1` (stereo unspecified) it is “inactive”; for `COc1ccccc1OCCNC(=O)CCc1cc2cc(C)ccc2[nH]c1=O` it is “inactive”. Still for that read-out and setting: the entry for `O=C(N[C@@H]1CCOC[C@H]1Oc1ccccn1)c1cc(C2CC2)no1` is “inactive”.

For the compound `O=C1Nc2ccccc2CC12CCN2Cc1cncs1` (stereo unspecified), the Potency entry was “inactive”. On the same count and under the same terms, the entry for `N#Cc1ccc(CN2CCC3(Cc4ccccc4NC3=O)C2)cc1` (stereo unspecified) is “inactive”; for `Cc1nn(-c2ccccc2)c(C)c1CN1CCCC12Cc1ccccc1CNC2=O` (stereo unspecified) it is 2.24 µM (active). Same read-out and setting: the figure for `O=C1Nc2ccccc2CC12CCCN2Cc1ccccc1` (stereo unspecified) is 10 µM (active). The same measure, in the same setting: then `Cc1ccc(CN2CCCC23Cc2ccccc2CNC3=O)cc1C` (stereo unspecified), with “inactive”; and `COc1ccc(CN2CCC3(CC2)Cc2ccccc2CNC3=O)cn1`, with “inactive”.
